Measurements from publication PMC9911399, “Two distinct binding modes provide the RNA-binding protein RbFox with extraordinary sequence specificity”.
Residue numbers refer to the chain shown, from its start. The full ranking holds about 16,000 sequences; the median of “ka relative to ugcaugu” is about 0.096, and the highest 2% start at about 0.35. This excerpt belongs to a sample that is enriched for the highest values.

B1: CUGGUGC (DNA:RNA)
RNA: GGGAGACCGGAAUUCAGAUUGUCCCUGGUGCUUAAAUCCCGUCGUAGCCACCA
DNA 1: CAATCTGAATTCCGGTCTCCC
DNA 2: TGGTGGCTACGACGGGATT
B2: CGGACCU (DNA:RNA)
RNA: B1 RNA with U26G, G28A, U29C, G30C, C31U
DNA 1: CAATCTGAATTCCGGTCTCCC
DNA 2: TGGTGGCTACGACGGGATT
B3: CGGAUAC (DNA:RNA)
RNA: B1 RNA with U26G, G28A, G30A
DNA 1: CAATCTGAATTCCGGTCTCCC
DNA 2: TGGTGGCTACGACGGGATT
B4: CUCGGCU (DNA:RNA)
RNA: B1 RNA with G27C, U29G, G30C, C31U
DNA 1: CAATCTGAATTCCGGTCTCCC
DNA 2: TGGTGGCTACGACGGGATT
B5: AGCGAAC (DNA:RNA)
RNA: B1 RNA with C25A, U26G, G27C, U29A, G30A
DNA 1: CAATCTGAATTCCGGTCTCCC
DNA 2: TGGTGGCTACGACGGGATT
B6: UCGAUAG (DNA:RNA)
RNA: B1 RNA with C25U, U26C, G28A, G30A, C31G
DNA 1: CAATCTGAATTCCGGTCTCCC
DNA 2: TGGTGGCTACGACGGGATT
B7: AGCAAGC (DNA:RNA)
RNA: B1 RNA with C25A, U26G, G27C, G28A, U29A
DNA 1: CAATCTGAATTCCGGTCTCCC
DNA 2: TGGTGGCTACGACGGGATT
B8: GGGGAAC (DNA:RNA)
RNA: B1 RNA with C25G, U26G, U29A, G30A
DNA 1: CAATCTGAATTCCGGTCTCCC
DNA 2: TGGTGGCTACGACGGGATT
B9: GGCAUGU (DNA:RNA)
RNA: B1 RNA with C25G, U26G, G27C, G28A, C31U
DNA 1: CAATCTGAATTCCGGTCTCCC
DNA 2: TGGTGGCTACGACGGGATT
B10: GGCAUUU (DNA:RNA)
RNA: B1 RNA with C25G, U26G, G27C, G28A, G30U, C31U
DNA 1: CAATCTGAATTCCGGTCTCCC
DNA 2: TGGTGGCTACGACGGGATT
B11: GGGCAUG (DNA:RNA)
RNA: B1 RNA with C25G, U26G, G28C, U29A, G30U, C31G
DNA 1: CAATCTGAATTCCGGTCTCCC
DNA 2: TGGTGGCTACGACGGGATT
B12: ACCGGCA (DNA:RNA)
RNA: B1 RNA with C25A, U26C, G27C, U29G, G30C, C31A
DNA 1: CAATCTGAATTCCGGTCTCCC
DNA 2: TGGTGGCTACGACGGGATT
B13: AGGCAUA (DNA:RNA)
RNA: B1 RNA with C25A, U26G, G28C, U29A, G30U, C31A
DNA 1: CAATCTGAATTCCGGTCTCCC
DNA 2: TGGTGGCTACGACGGGATT
B14: AGGCAUC (DNA:RNA)
RNA: B1 RNA with C25A, U26G, G28C, U29A, G30U
DNA 1: CAATCTGAATTCCGGTCTCCC
DNA 2: TGGTGGCTACGACGGGATT
B15: AGGCAUG (DNA:RNA)
RNA: B1 RNA with C25A, U26G, G28C, U29A, G30U, C31G
DNA 1: CAATCTGAATTCCGGTCTCCC
DNA 2: TGGTGGCTACGACGGGATT
B16: GGGCAUA (DNA:RNA)
RNA: B1 RNA with C25G, U26G, G28C, U29A, G30U, C31A
DNA 1: CAATCTGAATTCCGGTCTCCC
DNA 2: TGGTGGCTACGACGGGATT
B17: CGGCAUG (DNA:RNA)
RNA: B1 RNA with U26G, G28C, U29A, G30U, C31G
DNA 1: CAATCTGAATTCCGGTCTCCC
DNA 2: TGGTGGCTACGACGGGATT
B18: AUGUCGU (DNA:RNA)
RNA: B1 RNA with C25A, G28U, U29C, C31U
DNA 1: CAATCTGAATTCCGGTCTCCC
DNA 2: TGGTGGCTACGACGGGATT
B19: CGGCAUA (DNA:RNA)
RNA: B1 RNA with U26G, G28C, U29A, G30U, C31A
DNA 1: CAATCTGAATTCCGGTCTCCC
DNA 2: TGGTGGCTACGACGGGATT
B20: GGGGGCA (DNA:RNA)
RNA: B1 RNA with C25G, U26G, U29G, G30C, C31A
DNA 1: CAATCTGAATTCCGGTCTCCC
DNA 2: TGGTGGCTACGACGGGATT

The binders below were run against T1, RBFOX1 RRM RbFoxmut (Fox-RRM*) (Homo sapiens, UniProt Q9NWB1 109-208, R118D;E147R;N151S;E152T) (assay: EMSA; HiTS-Eq, 1 nM pool, 10 min; buffer printed only for the single-RNA assays: 10 mM Tris pH 7.5, 150 mM NaCl, 3.4 mM EDTA, 0.001% NP-40, 30 C). Conditions: tags: His6 N-terminal (pET28a); label: 5' 32P.
T1 sequence: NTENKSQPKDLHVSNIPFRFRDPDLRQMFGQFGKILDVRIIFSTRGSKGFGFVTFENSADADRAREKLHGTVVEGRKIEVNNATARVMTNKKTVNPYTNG
Method in brief: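 Relative association constants, normalised to the cognate motif, were derived by comparing read counts of each RNA species with those of the control reaction. The RNA sequenced was the free fraction, separated by 8% native PAGE after a 10 min equilibration in 50 µL of 1 nM 5′-radiolabelled RNA (7 randomized nucleotides) with increasing concentrations of purified wild-type or mutant RbFox RRM.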

Binder	binding signal
B1	0.0874 KA relative to UGCAUGU
B2	0.0739 KA relative to UGCAUGU
B3	0.0884 KA relative to UGCAUGU
B4	0.0859 KA relative to UGCAUGU
B5	0.0784 KA relative to UGCAUGU
B6	0.1 KA relative to UGCAUGU
B7	0.0622 KA relative to UGCAUGU
B8	0.0664 KA relative to UGCAUGU
B9	0.834 KA relative to UGCAUGU
B10	0.0782 KA relative to UGCAUGU
B11	1.23 KA relative to UGCAUGU
B12	0.1 KA relative to UGCAUGU
B13	0.11 KA relative to UGCAUGU
B14	0.222 KA relative to UGCAUGU
B15	0.799 KA relative to UGCAUGU
B16	0.134 KA relative to UGCAUGU
B17	0.998 KA relative to UGCAUGU
B18	0.137 KA relative to UGCAUGU
B19	0.108 KA relative to UGCAUGU
B20	0.128 KA relative to UGCAUGU
